Results filed as inconclusive are left out. Activity calls are given as the source filed them. Unless noted, calls come from the whole dose curve; as a rule, active = well fitted curve in the direction sought with a large enough effect in the repeat runs; inconclusive = weak or mixed curves; inactive = no such curve, though single readings can be large; an effect the other way counts as inactive or inconclusive.
What was measured:
[1] = qHTS assay to identify small molecule HDAC inhibitors (AID 1259364); note: top concentration of the series differs between compounds; nearly all actives have a fitted effect of over 45% in size
Procedure, shortened: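 Wild-type HCT-116 cells, plated overnight at 37 C, exposed to compounds 2 hr at 37 C; luminogenic HDAC-Glo substrate then added 30 min at room temperature. Luminescence reports relative endogenous class I/II HDAC activity.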

[2] = qHTS assay to identify small molecule HDAC inhibitors - cell viability counter screen (AID 1259365); note: series mostly up to about 92 µM; nearly all actives have a fitted effect of over 50% in size
Procedure, shortened: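 Wild-type HCT-116 cells, 1,500/well, cultured overnight, then compound-treated 2 h at 37 C. Viability measured as ATP luminescence with CellTiter-Glo after 30 min at room temperature.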

[3] = qHTS assay to identify small molecule agonists of the sonic hedgehog signaling (Shh) pathway - cell viability counter screen (AID 1259366); note: nearly all actives have a fitted effect of over 50% in size
Procedure, shortened: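 NIH/3T3-derived Gli1-Luc reporter cells, 2,000 per well, received compound after 4 h and were treated about 23 h at 37C. Viability measured in the same wells by CellTiter-Fluor fluorescence after 1 h.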

[4] = qHTS assay to identify small molecule antagonists of the sonic hedgehog signaling (Shh) pathway - cell viability counter screen (AID 1259367); note: nearly all actives have a fitted effect of over 55% in size
Procedure, shortened: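 Cells: 3T3 Gli1-Luc, 2,000/well, 4 hr pre-incubation. Compounds in DMSO, then conditioned medium. Incubation 24 hr, 37C, 5% CO2. CellTiter-Fluor at 23 hr, 1 hr, fluorescence.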

[5] = qHTS assay to identify small molecule agonists of the sonic hedgehog signaling (Shh) pathway (AID 1259368; calls by dose curve;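 note: NIH/3T3-derived 3T3Gli1-Luc cells carrying a stable Gli1-driven firefly luciferase reporter; series mostly up to about 92 µM; nearly all actives have a fitted effect of over 15% in size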)
Procedure, shortened: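 NIH/3T3-derived 3T3Gli1-Luc cells with stably integrated Gli1-driven firefly luciferase, 2,000 cells/well, compounds added after 4 hr. Incubated 24 hr at 37C, 5% CO2; luminescence read after 30 min with luciferase reagent at room temperature.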

[6] = qHTS assay to identify small molecule antagonists of the sonic hedgehog signaling (Shh) pathway (AID 1259369; calls by dose curve; note: nearly all actives have a fitted effect of over 45% in size)
Procedure, shortened: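 NIH/3T3-derived Gli1-Luc reporter cells plated 4 h, dosed with compound, then stimulated with conditioned medium for 24 h at 37 C. Firefly luciferase luminescence read after 30 min with detection reagent at room temperature.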

[7] = target: Estrogen receptor beta (Homo sapiens) (UniProt Q92731); assay: qHTS assay to identify small molecule antagonists of the estrogen receptor beta (ER-beta) signaling pathway (AID 1259378; active = well fitted inhibition curve with a large enough effect in the signal ratio in the repeat runs, not every such curve was filed as active; the % refers to the signal ratio)
Sequence of Estrogen receptor beta (Homo sapiens) (Q92731 whole entry, looked up): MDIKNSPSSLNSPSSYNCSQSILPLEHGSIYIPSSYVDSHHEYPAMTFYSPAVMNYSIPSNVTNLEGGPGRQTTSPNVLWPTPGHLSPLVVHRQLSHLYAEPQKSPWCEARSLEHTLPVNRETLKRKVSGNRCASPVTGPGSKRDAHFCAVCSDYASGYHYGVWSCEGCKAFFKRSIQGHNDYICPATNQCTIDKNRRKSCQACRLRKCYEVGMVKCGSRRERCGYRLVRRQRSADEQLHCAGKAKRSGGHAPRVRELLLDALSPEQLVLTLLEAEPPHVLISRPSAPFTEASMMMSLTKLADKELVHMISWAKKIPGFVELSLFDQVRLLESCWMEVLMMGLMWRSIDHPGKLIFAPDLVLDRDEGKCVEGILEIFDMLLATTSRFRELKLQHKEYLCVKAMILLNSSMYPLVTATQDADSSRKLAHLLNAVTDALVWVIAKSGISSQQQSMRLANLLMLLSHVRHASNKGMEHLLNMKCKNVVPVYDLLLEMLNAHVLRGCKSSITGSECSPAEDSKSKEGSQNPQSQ
Procedure, shortened: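 Antagonist mode: compounds added to beta-lactamase reporter HEK293T ER-beta-UAS cells stimulated with E2 (1nM final), 16 hr at 37C. LiveBLAzer B/G FRET substrate, 2 hours room temperature, fluorescence read-out.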

[8] = qHTS assay to identify small molecule agonists of the androgen receptor (AR) signaling pathway in the presence of an antagonist - cell viability counter screen (AID 1259379);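 note: MDA-kb2 human breast cancer cells carrying an MMTV luciferase reporter; series mostly up to about 92 µM; nearly all actives have a fitted effect of over 25% in size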
Procedure, shortened: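 MDA-kb2 cells (MMTV-luciferase, AR/GR), 3,000/well, 5 h attachment, then 3.0 µM nilutamide (final) and compounds at 15 concentrations. Viability by CellTiter-Fluor fluorescence after 16 h at 37 °C, 0% CO2, in the reporter wells.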

[9] = qHTS assay to identify small molecule agonists of the estrogen receptor beta (ER-beta) signaling pathway - cell viability counter screen (AID 1259380); note: nearly all actives have a fitted effect of over 30% in size
Procedure, shortened: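 ER-beta-UAS-bla HEK293T cells in medium with 2% charcoal-stripped FBS, pre-incubated 6 hr, then treated 16 hr at 37C. Cytotoxicity read in the same wells by CellTiter-Glo luminescence after 30 min at room temperature.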

[10] = qHTS assay to identify small molecule antagonists of the estrogen receptor beta (ER-beta) signaling pathway - cell viability counter screen (AID 1259382);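 note: HEK293T cells carrying ER-beta-UAS-bla reporter stimulated with estradiol; series mostly up to about 92 µM; nearly all actives have a fitted effect of over 55% in size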
Procedure, shortened: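 ER-beta-UAS-bla HEK293T cells in 2% charcoal-stripped FBS medium, treated with compound plus 1 nM 17-beta-estradiol for 16 h at 37C. Viability read by CellTiter-Glo luminescence after 30 min at room temperature in the same wells.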

[11] = qHTS assay to identify small molecule agonists or antagonists of the thyroid stimulating hormone receptor (TSHR) signaling pathway - wild type cell line counter screen (AID 1259384; calls by dose curve)
Procedure, shortened: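 Counter screen in untransfected Hek293: compounds (15-point titration, triplicate) plus phosphodiesterase inhibitor Ro20-1724 added after 18 h plating; 30 min RT. Intracellular cAMP via competitive d2/cryptate immunoassay, 1 h incubation.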

[12] = target: Thyrotropin receptor (Homo sapiens) (UniProt P16473); assay: qHTS assay to identify small molecule antagonists of the thyroid stimulating hormone receptor (TSHR) signaling pathway (AID 1259385; calls by dose curve; note: nearly all actives have a fitted effect of over 20% in size)
Sequence of Thyrotropin receptor (Homo sapiens) (P16473 whole entry, looked up): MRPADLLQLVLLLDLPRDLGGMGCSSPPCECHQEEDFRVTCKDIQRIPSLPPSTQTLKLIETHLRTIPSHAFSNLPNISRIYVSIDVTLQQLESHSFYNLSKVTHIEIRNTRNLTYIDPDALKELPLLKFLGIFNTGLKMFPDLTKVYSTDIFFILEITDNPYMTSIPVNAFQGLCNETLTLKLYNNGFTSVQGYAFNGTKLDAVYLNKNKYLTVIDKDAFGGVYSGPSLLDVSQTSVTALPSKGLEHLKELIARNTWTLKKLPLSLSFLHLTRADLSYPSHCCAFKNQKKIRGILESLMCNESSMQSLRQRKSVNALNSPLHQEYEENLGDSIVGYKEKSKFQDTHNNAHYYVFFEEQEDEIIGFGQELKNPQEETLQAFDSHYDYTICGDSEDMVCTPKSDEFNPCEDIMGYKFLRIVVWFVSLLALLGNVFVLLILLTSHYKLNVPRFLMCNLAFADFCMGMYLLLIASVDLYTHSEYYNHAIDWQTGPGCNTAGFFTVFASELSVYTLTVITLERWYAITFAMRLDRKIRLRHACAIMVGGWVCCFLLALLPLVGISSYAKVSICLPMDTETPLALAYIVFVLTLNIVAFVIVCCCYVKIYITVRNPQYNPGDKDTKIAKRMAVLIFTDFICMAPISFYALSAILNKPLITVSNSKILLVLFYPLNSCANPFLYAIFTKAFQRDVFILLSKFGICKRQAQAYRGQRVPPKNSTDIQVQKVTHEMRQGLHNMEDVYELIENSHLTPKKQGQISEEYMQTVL
Procedure, shortened: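 Antagonist mode: compound-treated TSHR-expressing HEK293 cells were stimulated with 1.5 ng/mL TSH (final) in presence of Ro20-1724 for 30 min at RT. HTRF cAMP detection after 1 h; each compound tested at 15 concentrations, triplicate.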

[13] = qHTS assay to identify small molecule agonists of the estrogen receptor alpha (ER-alpha) signaling pathway in the presence of an antagonist - cell viability counter screen (AID 1259386);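 note: series mostly up to about 92 µM; cells exposed to compounds for 22 h at 37 °C before the viability read; nearly all actives have a fitted effect of over 30% in size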
Procedure, shortened: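 Cell viability in VM7Luc4E2 cells (endogenous full-length ER-alpha) measured by CellTiter-Fluor fluorescence in the same wells as the luciferase screen. Cells pre-cultured 5 days in charcoal-stripped serum, then treated 22 h with compounds at 15 concentrations plus 10.0nM ICI-182,780.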

[14] = target: Progesterone receptor (Homo sapiens) (UniProt P06401); assay: qHTS assay to identify small molecule antagonists of the progesterone receptor (PR) signaling pathway (AID 1346795; active = well fitted inhibition curve with a large enough effect in the signal ratio in the repeat runs, not every such curve was filed as active; the % refers to the signal ratio)
Sequence of Progesterone receptor (Homo sapiens) (P06401 whole entry, looked up): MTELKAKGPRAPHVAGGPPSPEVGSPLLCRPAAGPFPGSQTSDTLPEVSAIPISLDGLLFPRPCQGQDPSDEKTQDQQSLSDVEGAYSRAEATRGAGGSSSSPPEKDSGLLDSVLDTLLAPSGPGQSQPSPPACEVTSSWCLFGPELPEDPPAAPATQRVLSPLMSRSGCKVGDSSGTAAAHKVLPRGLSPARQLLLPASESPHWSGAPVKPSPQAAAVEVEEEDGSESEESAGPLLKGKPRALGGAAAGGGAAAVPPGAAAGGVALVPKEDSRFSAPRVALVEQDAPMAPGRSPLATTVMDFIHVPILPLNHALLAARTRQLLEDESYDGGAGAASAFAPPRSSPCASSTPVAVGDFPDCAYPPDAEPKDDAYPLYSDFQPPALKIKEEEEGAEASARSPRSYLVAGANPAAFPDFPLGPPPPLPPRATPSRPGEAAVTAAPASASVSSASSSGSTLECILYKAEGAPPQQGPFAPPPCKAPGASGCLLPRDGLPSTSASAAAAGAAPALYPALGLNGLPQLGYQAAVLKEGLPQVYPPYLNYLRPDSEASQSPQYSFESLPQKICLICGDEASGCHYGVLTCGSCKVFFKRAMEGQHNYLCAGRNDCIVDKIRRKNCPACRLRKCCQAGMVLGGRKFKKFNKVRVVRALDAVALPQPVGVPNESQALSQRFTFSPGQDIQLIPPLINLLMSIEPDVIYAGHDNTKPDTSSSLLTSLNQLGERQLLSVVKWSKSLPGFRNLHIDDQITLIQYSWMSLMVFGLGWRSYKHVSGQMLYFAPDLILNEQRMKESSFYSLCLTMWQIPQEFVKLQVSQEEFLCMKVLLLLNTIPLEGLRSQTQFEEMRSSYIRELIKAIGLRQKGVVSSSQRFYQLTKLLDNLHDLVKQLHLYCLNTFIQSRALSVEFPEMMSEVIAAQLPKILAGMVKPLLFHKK
Procedure, shortened: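 PR-UAS-bla HEK293T cells with beta-lactamase reporter under UAS control, in 2% charcoal-stripped FBS, treated with compounds plus 1 nM promegestone (R5020, final) for 16 hr at 37C. Read-out: FRET beta-lactamase substrate fluorescence after 2 hr at room temperature.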

[15] = qHTS assay to identify small molecule antagonists of the progesterone receptor (PR) signaling pathway - cell viability counter screen (AID 1346798); note: series mostly up to about 92 µM; nearly all actives have a fitted effect of over 50% in size
Procedure, shortened: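 PR-UAS-bla HEK293T cells, 3,000/well in 2% charcoal-stripped FBS medium, dosed with compounds plus R5020 agonist and incubated 16 h at 37C. Viability then measured in the same wells by CellTiter-Glo luminescence after 30 min at RT.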

[16] = qHTS assay to identify small molecule agonists of the progesterone receptor (PR) signaling pathway - cell viability counter screen (AID 1346799; calls by dose curve; note: nearly all actives have a fitted effect of over 45% in size)
Procedure, shortened: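 Counter screen in the PR-UAS-bla HEK293T wells (2% charcoal-stripped FBS, 16 h compound exposure at 37 C) after the bla read. CellTiter-Glo added, 30 min at room temperature, luminescence read as cell viability.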

[17] = qHTS assay to identify small molecule antagonists of the TGF-beta/Smad signaling pathway - cell viability counter screen (AID 1346824); note: nearly all actives have a fitted effect of over 50% in size
Procedure, shortened: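 Cytotoxicity counter-screen run in the same wells as the beta-lactamase Smad reporter read: CellTiter-Glo luminescence after 30 min at room temperature. HEK 293T SBE-bla cells had 5 hr compound exposure at 37 C with TGF-beta1 (0.25 ng/mL stock).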

[18] = target: Progesterone receptor (Homo sapiens) (UniProt P06401); assay: qHTS assay to identify small molecule agonists of the progesterone receptor (PR) signaling pathway (AID 1346784; calls by dose curve; note: nearly all actives have a fitted effect of over 30% in size)
Procedure, shortened: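 PR-UAS-bla HEK 293T cells (beta-lactamase reporter under UAS) in 2% charcoal-stripped FBS, dosed with 23 nL compound after 6 hr, incubated 16hr at 37C. LiveBLAzer B/G FRET substrate added, fluorescence read after 2 hours.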

[19] = target: Estrogen receptor (Homo sapiens) (UniProt P03372); assay: qHTS assay to identify small molecule agonists of the estrogen receptor alpha (ER-alpha) signaling pathway in the presence of an antagonist (AID 1259383; calls by dose curve; note: top concentration of the series differs between compounds; nearly all actives have a fitted effect of over 15% in size)
Sequence of Estrogen receptor (Homo sapiens) (P03372 whole entry, looked up): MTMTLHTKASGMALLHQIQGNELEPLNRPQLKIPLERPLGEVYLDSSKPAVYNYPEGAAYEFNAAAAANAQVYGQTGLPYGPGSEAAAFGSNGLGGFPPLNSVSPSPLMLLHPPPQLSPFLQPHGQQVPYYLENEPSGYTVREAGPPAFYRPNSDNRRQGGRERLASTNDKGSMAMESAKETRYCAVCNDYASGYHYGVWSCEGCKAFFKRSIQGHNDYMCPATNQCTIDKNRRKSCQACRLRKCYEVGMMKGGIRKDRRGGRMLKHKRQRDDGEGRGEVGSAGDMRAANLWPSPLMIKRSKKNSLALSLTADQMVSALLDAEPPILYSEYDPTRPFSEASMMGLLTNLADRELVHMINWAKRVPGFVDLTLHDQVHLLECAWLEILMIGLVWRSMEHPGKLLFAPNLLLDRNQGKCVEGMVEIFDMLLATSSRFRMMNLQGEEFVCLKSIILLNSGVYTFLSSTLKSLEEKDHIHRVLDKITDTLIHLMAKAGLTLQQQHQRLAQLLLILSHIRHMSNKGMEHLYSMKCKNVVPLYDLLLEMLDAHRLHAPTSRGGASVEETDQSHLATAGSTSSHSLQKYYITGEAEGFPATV
Procedure, shortened: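 VM7Luc4E2 cells express endogenous full-length ER-alpha with an ERE-luciferase reporter and were hormone-deprived for 5 days. Compounds at 15 concentrations were added with 10.0nM ICI-182,780 for 22hr at 37C. Luminescence was read with ONE-Glo.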

[20] = target: Estrogen receptor beta (Homo sapiens) (UniProt Q92731); assay: qHTS assay to identify small molecule agonists of the estrogen receptor beta (ER-beta) signaling pathway (AID 1259377; active = well fitted activation curve with a large enough effect in the signal ratio in the repeat runs, not every such curve was filed as active; the % refers to the signal ratio)
Procedure, shortened: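 ER-beta-UAS-bla HEK293T cells in medium with 2% charcoal-stripped FBS were exposed to compounds for 16 h at 37C. Beta-lactamase reporter activity was read as fluorescence after 2 h with LiveBLAzer B/G FRET substrate at room temperature.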

Measured: Potency

CCCCC(C)C(=O)O (stereo not given)
inactive: [1] | [2] | [3] | [4] | [5] | [6] | [7] | [8] | [9] | [10] | [11] | [12] | [13] | [14] | [15] | [16] | [17]

C[C@H]1O[C@H](O[C@H]2[C@H](O)[C@@H](O)[C@@H](O[C@H]3[C@H](O)[C@@H](O)[C@H](O)O[C@@H]3CO)O[C@@H]2CO)[C@H](O)[C@@H](O)[C@@H]1N[C@H]1C=C(CO)[C@@H](O)[C@H](O)[C@H]1O
inactive: [1] | [2] | [3] | [4] | [5] | [6] | [7] | [8] | [9] | [10] | [13] | [18] | [14] | [16] | [17]

CCC(O)C(C)(C)C (stereo not given)
inactive: [1] | [2] | [3] | [4] | [5] | [6] | [8] | [9] | [10] | [19] | [12] | [13] | [18] | [14] | [16] | [17]

CCC(=O)c1ccc(O)cc1
inactive: [1] | [2] | [3] | [4] | [5] | [6] | [8] | [9] | [10] | [19] | [13] | [18] | [14] | [15] | [16] | [17]

CCOC(=O)CC(CC(=O)OCC)(OC(C)=O)C(=O)OCC
inactive: [1] | [2] | [3] | [4] | [5] | [6] | [7] | [8] | [9] | [10] | [13] | [18] | [14] | [15] | [16] | [17]

Cc1cc(C)cc([N+](=O)[O-])c1
inactive: [1] | [2] | [3] | [4] | [5] | [6] | [8] | [9] | [10] | [19] | [11] | [12] | [13] | [18] | [14] | [15] | [16] | [17]

CC(=O)/C=C/c1ccco1
inactive: [1] | [2] | [3] | [4] | [5] | [6] | [8] | [9] | [10] | [19] | [11] | [13] | [18] | [14] | [15] | [16]

CC(C)CCC(=O)CCC(C)C
inactive: [1] | [2] | [3] | [4] | [5] | [6] | [20] | [7] | [9] | [19] | [11] | [12] | [13] | [18] | [14] | [15] | [16] | [17]

CCN(CC)C(=O)C1CN2CCc3cc(OC)c(OC)cc3C2CC1OC(C)=O (stereo not given)
inactive: [1] | [2] | [3] | [4] | [5] | [6] | [8] | [9] | [10] | [19] | [11] | [12] | [13] | [18] | [14] | [15] | [16] | [17]

CCC(=O)OCCC(C)CCC=C(C)C (stereo not given)
inactive: [1] | [2] | [3] | [4] | [5] | [6] | [7] | [8] | [9] | [10] | [11] | [12] | [13] | [18] | [14] | [15] | [16] | [17]

O=S(=O)(O)CCO
inactive: [1] | [2] | [3] | [4] | [5] | [6] | [7] | [8] | [9] | [10] | [19] | [11] | [12] | [13] | [14] | [15] | [16] | [17]

CCCCCCCCOC(C)=O
inactive: [1] | [2] | [3] | [4] | [5] | [6] | [8] | [9] | [10] | [19] | [11] | [12] | [13] | [18] | [14] | [15]

O=P(O)(O)OCC(O)CO (stereo not given)
inactive: [1] | [2] | [3] | [4] | [5] | [6] | [8] | [9] | [10] | [19] | [13] | [14] | [15] | [16] | [17]

CCC(C)(C)C1CCC(=O)CC1
inactive: [1] | [2] | [3] | [4] | [5] | [6] | [8] | [9] | [10] | [19] | [11] | [12] | [13] | [18] | [14] | [15] | [16] | [17]

From PubChem BioAssay (Tox21)
